# PubChem BioAssay AID2401 (Southern Research Specialized Biocontainment Screening …, 2010)
# Out of some 2,200 compounds screened, about 530 (24%) were called active. A selection follows. Results with a measured potency or affinity are listed apart. Values without a mark were called inactive.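 The calls were made as follows: active = inhibition above a set limit at one or more concentrations of the dose series; inactive = inhibition under that limit at every dose.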
# Experiment: S. Typhimurium nonspecific reporter signal inhibition – Salmonella Typhimurium, GFP fluorescence, counter-screen for PhoP regulon inhibitor project, dose response (AID 2401);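 also: S. typhimurium with Mg-insensitive nmpC-GFP reporter grown at 10 µM Mg2+; drop in reporter fluorescence reflects general culture growth inhibition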
# Conditions: 4 h; series mostly up to 150 µM; inhibition: at the top concentration
row,SMILES,inhibition
1,S=C(NCc1cccnc1)Nc1ccc(Cl)c(Cl)c1,18.6%
2,Cn1ccnc1C(O)c1ccc(OCc2ccccc2)cc1 (configuration not stated),6.64%
3,O=C(c1cnsn1)N1CCN(c2ccccc2)CC1,-32.8%
4,O=C(Nc1ccc(F)cc1)c1ccccc1F,-15.6%
5,CC(C)(C)NS(=O)(=O)c1ccc(CCC(=O)N2CCOCC2)cc1,-24.9%
6,O=[N+]([O-])c1ccc(-n2nnnc2-c2ccccc2)c([N+](=O)[O-])c1,24.5%
7,O=c1ccc2ccc(Oc3ccc([N+](=O)[O-])cc3[N+](=O)[O-])cc2o1,-5.81%
8,O=C(Nc1ccccc1)Oc1ccc[nH]c1=O,17.1%
9,Cc1ccc(N)cc1-n1c(C)ccc1C,7.88%
10,O=C(CC(NS(=O)(=O)c1ccc(Cl)cc1)c1ccco1)N1CCc2ccccc21 (configuration not stated),-10.5%
11,CC1CCN(C(=O)c2ccc3c(c2NCCO)C(=O)c2ccccc2C3=O)CC1,6.14%
12,CC(=O)Cn1cnc2sc(-c3ccccc3)cc2c1=O,-20.4%
13,COCCn1cc(C(=O)N2CCC(C)CC2)c2c3ccccc3n(C)c2c1=O,-24.8%
14,Oc1ccccc1-c1nc(/C=C/c2ccccc2)nn1-c1ccccc1,-15.6%
15,Cc1ccc(Cn2cnc3ccccc32)cc1,-24.4%
16,O=C(NCCCc1ccccc1)Nc1cccc(Cl)c1,-6.65%
17,COc1cc(NC(=O)Nc2cccc(Cl)c2)c(OC)cc1NC(=O)CN1CCCCC1,1.04%
18,CCCOc1ccc(C(=O)C(CCC(CNCC)C(=O)c2ccc(OCCC)cc2)CNCC)cc1 (configuration not stated),11.4%
19,CCOC(=O)c1ccc2c(c1)C(=O)N(C1CCCCC1)C2=O,-9.18%

row,SMILES,inhibition
1,O=C1c2ccccc2C(=O)N1CCc1csc(-c2cccc(Cl)c2)n1,-25.4%
2,CC(=O)c1ccc(NC(=S)NC(NC(=O)c2ccco2)C(Cl)(Cl)Cl)cc1 (configuration not stated),26%
3,O=[N+]([O-])c1cccc(CN(CCO)Cc2ccccc2)c1,-14.6%
4,Nc1nc(CSc2nc3ccccc3[nH]2)nc(N2CCOCC2)n1,-10.8%
5,COC(=O)c1ccc(C(=O)OC)c(NC(=O)COc2ccccc2OC)c1,-16.4%
6,CCN(CC)c1ccc(S(=O)(=O)Nc2cc(Cl)ccc2Cl)cc1NC(=S)NC(=O)C1CCCC1,-23.8%
7,O=C1/C(=C/c2ccccc2)NC(=S)N1C(c1ccccc1)c1ccccc1,-5.32%
8,Fc1cc(Br)ccc1NC(=S)Nc1ccccc1,-47.3%
9,CCN(CC)S(=O)(=O)c1cccc(NC(=O)Nc2cccc(C(F)(F)F)c2)c1,-36.2%
10,Nc1ccc2c(c1)C(=O)N(CC1CCCO1)C2=O (configuration not stated),4.4%
11,Cc1cccc(C(=O)O/N=C2\CCSc3ccc(C)cc32)c1,-18.9%
12,CCOC(=O)c1cnc2ccc(OC)cc2c1Nc1ccc2c(c1)OCCO2,-24.2%
13,Cn1c(COc2ccccc2)nnc1SCc1nc2ccccc2[nH]1,-16.3%
14,COc1ccccc1-n1c(SCc2cc(=O)oc3cc(O)ccc23)nc2ccccc2c1=O,1.45%
15,Cc1cccc(C)c1OCC(=O)Nn1c(COc2ccccc2)nc2ccccc2c1=O,-32.7%
16,COc1cccc(/C=N/n2c(C)nc3ccccc3c2=O)c1O,-21.2%
17,Nc1nc2ccccc2n1/N=C/c1ccc(-c2ccccc2)o1,-7.01%
18,O=C(Nc1ccc2snnc2c1)Nc1cccc2ccccc12,9.59%
19,CCOC(=O)C1=C(C)NC(SCc2cc(=O)[nH][nH]2)=C(C#N)C1c1cccs1 (configuration not stated),-5.57%

row,SMILES,inhibition
1,COc1ccc(C2CC(c3ccccc3)=NN2C(=O)COC(=O)c2cccnc2)cc1 (configuration not stated),-24%
2,O=C(CN1C(=O)COc2ccccc21)Nc1ccc(F)cc1,-5.72%
3,CCCCn1c(=N)n(CC(=O)C(C)(C)C)c2ccccc21,-16.4%
4,CCCCn1c(NCCO)nc2ccccc21,-5.95%
5,Brc1ccc2nc3c(n2c1)CCCC3,18.8%
6,Cc1ccc(O)c(-c2cc(-c3ccccc3C)[nH]n2)c1,20.4%
7,COC(=O)c1c(C)[nH]c(C(C)=O)c1C,-11.6%
8,CCN(CC(=O)Nc1ccc(N2CCOCC2)cc1)Cc1nc2ccccc2c(=O)[nH]1,-1.68%
9,O=C(Cn1nc(Cl)nc1Cl)c1ccc2c(c1)OCCO2,-12.9%
10,COc1ccc(Nc2ccc3c(c2)=NC2(CCCCC2)[N+]=3[O-])cc1,-31.7%
11,CCOC(=O)N1CCN(C(=O)C(NC(=O)c2ccc(CC)cc2)C(C)C)CC1 (configuration not stated),-17.5%
12,CC(C)CCNC(=O)C(c1ccco1)N(Cc1ccc(F)cc1)C(=O)c1snc(C(N)=O)c1N (configuration not stated),-10.9%
13,O=C1c2ccccc2-c2onc3ccc(NCc4ccco4)c1c23,19.4%
14,CCOC(=O)c1c(C)[nH]c(C)c1C(=O)COC(=O)/C=C/c1cccc(F)c1,-31.3%
15,COC(=O)c1ccccc1NC(=O)CS(=O)(=O)Cc1nc(-c2ccc(C)cc2)oc1C,-9.73%
16,Cc1ccc(CNC(=O)c2cccc(S(C)(=O)=O)c2)cc1,-21.4%
17,CCOC(=O)CC(=O)CSc1nc2c(c(C)c1C#N)CCC2,-22.8%
18,CCn1c(SCc2nc3scc(-c4ccccc4)c3c(=O)[nH]2)nnc1-c1cccs1,27.8%
19,CN1c2ccccc2C(C)(C)[C@]12C=Cc1cc(O)ccc1O2,2.19%
